Source: PubChem BioAssay
The list shows a part of the results. The source made the active and inactive calls.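 How the source made its calls, unless noted: active means GFP response above 150% of the DMSO level; inconclusive means fewer than 70 events counted for a yeast strain; inactive means the rest.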

What was measured:
[1] = hit retest on RPL19A-GFP reporter strain – cell-based, S. cerevisiae, flow cytometry, cherry picks, mother/daughter gates, confirmation (AID 2270;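 active means GFP response below 50% of the DMSO control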); conditions: 3 h, at 10 µM, stronger effect = lower value, 100 = same GFP as DMSO wells
[2] = yeast TOR pathway reporter LAP4-GFP change – cell-based, cherry picks, flow cytometry, mother/daughter gates, confirmation (AID 2271;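 active means GFP response above 150% of the DMSO control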;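 further: ratio of sample to DMSO plate mean so 100% equals DMSO level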); conditions: S. cerevisiae LAP4-GFP strain, 3 h, at 10 µM, stronger effect = higher value, 100 means same as DMSO control
[3] = TOR pathway reporter MEP2-GFP, retest of hits – S. cerevisiae, flow cytometry GFP, cherry picks, confirmation (AID 2272;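 active means GFP response above 150% of the DMSO control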;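 further: ratio of well signal to plate DMSO mean so 100% equals DMSO level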); conditions: S. cerevisiae MEP2-GFP strain, 3 h, at 10 µM, stronger effect = higher value
[4] = yeast AGP1-GFP fluorescence change, single-dose – cell-based, flow cytometry, S. cerevisiae, cherry picks, confirmation (AID 2273);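 further: median GFP channel fluorescence over the whole cell population gate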; conditions: S. cerevisiae AGP1-GFP strain, 3 h, at 10 µM
[5] = TOR pathway CIT2 reporter hit retest – S. cerevisiae, GFP fusion, cherry picks, mother/daughter gates, confirmation (AID 2274); conditions: S. cerevisiae CIT2-GFP strain, flow cytometry, 3 h, at 10 µM, stronger effect = higher value
[6] = green-channel fluorescence artefact in S. cerevisiae – s288c strain, artefact control for yeast TOR pathway GFP screen, dose response (AID 2757;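 active means fluorescence span over the dose series, or activity score, above about 33, limit read from the data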;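 further: thousands of bead-calibrated equivalent soluble fluorophore molecules from median cell fluorescence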); conditions: 520 nm autofluorescence, flow cytometry, 3 h, at 33 µM, stronger effect = higher value, zero means same as solvent-only cells
[7] = measured here: daughter cell gate
[8] = measured here: mother cell gate
[9] = measured here: daughter cell gate response
[10] = measured here: mother cell gate response

Row | SMILES | GFP response vs DMSO [1] | GFP response vs DMSO [1, 7] [%] | GFP response vs DMSO [1, 8] [%] | GFP response relative to DMSO [2] | GFP response relative to DMSO [2, 9] [%] | GFP response relative to DMSO [2, 10] [%] | GFP response vs DMSO [3] | GFP response, % of DMSO [4] | GFP response, % of DMSO [5] | GFP response, % of DMSO [5, 7] [%] | GFP response, % of DMSO [5, 8] [%] | fluorescence change (kMESF span) [6]
1 | Nc1ccccc1SC(C[N+](=O)[O-])c1ccccc1 (centres undefined) | 93.3% (inactive) | 96.3 | 87.6 | 173% (active) | 170 | 169 | 112% (inactive) | 112% (inactive) | 92.2% (inactive) | 100 | 81.8 | 0.62 (inactive)
2 | O=C(O)CCc1ccc(-c2ccc(Br)cc2)o1 | 99.4% (inactive) | 92.2 | 97 | 137% (inactive) | 119 | 129 | 99% (inactive) | 86.6% (inactive) | 84.3% (inactive) | 81.2 | 82.1 | –
3 | CCN1/C(=C/C(C)=C/c2sc3ccccc3[n+]2CC)Sc2ccccc21 | 79.8% (inactive) | 61.3 | 72.1 | 243% (active) | – | 211 | 133% (inactive) | 101% (inactive) | 100% (inactive) | 83.4 | 97.7 | –
4 | Cc1cccc(C)c1NC(=O)C(Cl)C(=O)c1ccccc1 (centres undefined) | 89.9% (inactive) | 87.6 | 82.5 | 241% (active) | 168 | 252 | 100% (inactive) | 101% (inactive) | 99.7% (inactive) | 95.4 | 87.8 | 0 (inactive)
5 | Cc1ccc(CS(=O)(=O)c2ncc(Cl)c(C(=O)Nc3nnc(C(C)C)s3)n2)cc1 | 96.2% (inactive) | 96.1 | 94 | 108% (inactive) | – | 99.5 | 103% (inactive) | 100% (inactive) | 101% (inactive) | 94 | 100 | –
6 | CCOc1cc(/C=C2\C(=N)N3N=C(S(=O)(=O)CC)SC3=NC2=O)ccc1OC(=O)c1ccco1 | 104% (inactive) | 104 | 105 | 89% (inactive) | 92.5 | 90.1 | 104% (inactive) | 100% (inactive) | 115% (inactive) | 113 | 113 | –
7 | Cc1nn2c(NCc3ccccn3)c3c(nc2c1-c1ccccc1)CCC3 | 106% (inactive) | 85.7 | 93.7 | 132% (inactive) | – | 114 | 120% (inactive) | 103% (inactive) | 100% (inactive) | 95.8 | 85.9 | –
8 | O=C1C=CC(=O)N1c1ccc(N2CCCCC2)cc1 | 75.5% (inactive) | 86.8 | 63.8 | 220% (active) | 99.2 | 218 | 87.8% (inactive) | 79.9% (inactive) | 104% (inactive) | 97.2 | 89 | 0.41 (inactive)
9 | Nc1c(C(=O)c2cccs2)sc2nsc(SCCN3CCCCC3)c12 | 114% (inactive) | 110 | 118 | 142% (inactive) | 128 | 158 | 241% (active) | 107% (inactive) | 160% (active) | 149 | 173 | 17.9 (inactive)
10 | Cc1cc(O)c(C(=O)/C=C/c2c(F)c(F)c(F)c(F)c2F)c(=O)o1 | 98.2% (inactive) | 103 | 94.9 | 152% (active) | 145 | 160 | 109% (inactive) | 101% (inactive) | 97.3% (inactive) | 101 | 94.4 | 9.67 (inactive)
11 | CCOC(=O)/C(=C\c1cn(C)c2ccccc12)[N+](=O)[O-] | 98.2% (inactive) | 93.4 | 93.6 | 204% (active) | 163 | 202 | 111% (inactive) | 84.2% (inactive) | 86.9% (inactive) | 88.1 | 76 | –
12 | Cc1cccn2c(=O)c3cc(C(=O)NCCc4ccccc4)c(=N)n(CCCn4ccnc4)c3nc12 | 95.8% (inactive) | 94.7 | 95 | 96.5% (inactive) | – | 92.3 | 103% (inactive) | 98.6% (inactive) | 100% (inactive) | 99.3 | 97.1 | –
13 | O=C(Nc1ccccc1)c1nnsc1S(=O)(=O)c1ccc(Cl)cc1 | 73.3% (inactive) | 87.8 | 61.5 | 164% (active) | 92.8 | 206 | 144% (inactive) | 87.7% (inactive) | 95.5% (inactive) | 93.6 | 84.3 | 1.31 (inactive)
14 | CCCNC(=O)COC(=O)c1ccc(S(=O)(=O)N2CCCC2)cc1 | 97.2% (inactive) | 89.4 | 88.1 | 94.9% (inactive) | 82.6 | – | 98.8% (inactive) | 99.8% (inactive) | 99.7% (inactive) | 90.5 | 78.8 | –
15 | Oc1ccc(Br)cc1/C=N/Nc1ccccn1 | 93.9% (inactive) | 92.3 | 83.8 | 263% (active) | 222 | 261 | 129% (inactive) | 91% (inactive) | 112% (inactive) | 113 | 98 | 1.31 (inactive)
16 | CCN(CC)c1ccc2cc(C(=O)O)c(=O)oc2c1 | 95.1% (inactive) | 89.9 | 94.2 | 126% (inactive) | – | – | 110% (inactive) | 105% (inactive) | 94.4% (inactive) | – | – | –
17 | CCCc1[nH]nc2c1C(c1ccc(OC(=O)N3CCOCC3)c(OC)c1)C(C#N)=C(N)O2 (centres undefined) | 100% (inactive) | 101 | 95.4 | 102% (inactive) | – | – | 100% (inactive) | 97.8% (inactive) | 97.8% (inactive) | 89.9 | 97.7 | –
18 | COc1ccccc1C1C2=C(CC(C)(C)CC2=O)N(CC(=O)O)C2=C1C(=O)CC(C)(C)C2 | 102% (inactive) | 93 | 94 | 105% (inactive) | – | – | 133% (inactive) | 98.9% (inactive) | 117% (inactive) | 118 | 107 | –
19 | N#C/C(=C/c1ccc(N2CCOCC2)o1)c1ccc(Cl)cc1 | 96.8% (inactive) | 93.4 | 91.5 | 109% (inactive) | – | – | 104% (inactive) | 95.8% (inactive) | 104% (inactive) | 108 | 96.8 | –
20 | COc1ccc(C2C3=C(CCCC3=O)N(CC(=O)O)C3=C2C(=O)CCC3)cc1Cl | 102% (inactive) | 99 | 98.5 | 93.8% (inactive) | – | – | 100% (inactive) | 104% (inactive) | 111% (inactive) | 111 | 111 | –
21 | Cc1ccc(C2CCN(C(=S)Nc3cccc(Cl)c3)C2)cc1 (centres undefined) | 96.2% (inactive) | 95.7 | 97.4 | 119% (inactive) | – | – | 97.5% (inactive) | 93.2% (inactive) | 92.1% (inactive) | 90.9 | 95.6 | –
22 | COc1cccc(/C(C)=N/NC(=O)c2ccc(N(C)C)cc2)c1 | 99.7% (inactive) | 96.5 | 99.7 | 93% (inactive) | – | – | 99.5% (inactive) | 98.9% (inactive) | 102% (inactive) | 102 | 89.8 | –
23 | Cc1ccc(N2C(=O)C3C4C=CC(CNC(=S)Nc5cccc(Cl)c5)(O4)C3C2=O)cc1 (centres undefined) | 101% (inactive) | – | – | 97% (inactive) | 99.1 | 97.3 | 101% (inactive) | 98.4% (inactive) | 97.3% (inactive) | 99.2 | 89.5 | –
24 | Cc1c(/C=N/Nc2ccc(C(=O)O)cc2)c2ccccc2n1C | 96.2% (inactive) | 91.3 | 95.8 | 105% (inactive) | – | – | 103% (inactive) | 95.5% (inactive) | 91.7% (inactive) | 81.6 | 82.6 | –
25 | Nc1ccc(-c2c3ccc(=O)cc-3oc3cc(O)ccc23)cc1C(=O)O | 103% (inactive) | 96.4 | 104 | 150% (active) | – | – | 248% (active) | 107% (inactive) | 140% (inactive) | – | – | –
26 | O=C(Nc1cccc(F)c1)c1ccccc1 | 99.4% (inactive) | – | – | 97% (inactive) | 97.5 | 96.2 | 103% (inactive) | 95.9% (inactive) | 98.8% (inactive) | 99.2 | 88.2 | –
27 | Cc1ccc(/C=C/c2ccc(N(C)C)cc2)[n+](C)c1 | 101% (inactive) | 94.2 | 93.8 | 119% (inactive) | – | – | 133% (inactive) | 103% (inactive) | 121% (inactive) | 121 | 110 | –
28 | O=C(c1cccc(COc2ccc(Cl)cc2Cl)c1)N1CCN(c2ccccn2)CC1 | 80% (inactive) | 83.6 | – | 114% (inactive) | 107 | 117 | 103% (inactive) | 86.6% (inactive) | 95.9% (inactive) | 90.2 | 95.6 | –
29 | CN(C)c1ccc(/C=C/c2ccc3ccccc3[n+]2C)cc1 | 95.3% (inactive) | 90 | 88.7 | 98.7% (inactive) | – | – | 107% (inactive) | 89.5% (inactive) | 107% (inactive) | – | 95.5 | –
